# ARNT TACC3 PPI: disrupts binding between human ARNT and TACC3; AID 623870; Q9Y6A5; inhibition, % at 9.99 µM; AlphaScreen His-ARNT PAS-B/GST-TACC3 binding, luminescence; TACC3 fragment carries E629A point mutation; actives 0.66% (n = 390,000);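 active = mean inhibition of replicates at least 50% and at least half of replicates each reaching 50%; inconclusive = half or more replicates reach 50% but mean below 50%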;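 note: 0% = complete ARNT plus TACC3 wells and 100% = ARNT alone without TACC3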
# NRP1-CendR mod: modulators of CendR peptide binding to human neuropilin-1 | O14786 | FAM-RPARPAR peptide binding to NRP-1, fluorescence polarization | inhibition, % at 25 µM | actives 0.85% (n = 360,000) | AID 602438;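 active = inhibition or corrected inhibition above about 18%, plus a signal ratio from 0.5 to 1.5, limit read from the data, passing the limit was not always enough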
# PglD inh: blocks C. jejuni PglD acetyltransferase activity; purified PglD enzyme, DTNB colorimetric CoA detection; inhibition, % at 12.5 µM; actives 0.098% (n = 360,000); AID 602405; in the data active = inhibition above about 16%, passing the limit was not always enough; inconclusive = no clear call, values can overlap the other calls
# ALR H2O2 inh: inhibitors of human sulfhydryl oxidase ALR; P55789; purified ALR, DTT oxidation, H2O2 HRP-luminol luminescence; inhibition, % (concentration not given with the values); actives 3.8% (n = 290,000);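 active = mean replicate inhibition above about 79%, with every replicate also reaching it, limit read from the data; inconclusive = only one of the two criteria met; inactive = mean below limit and not every replicate reaching it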
# ERp5 block: blocks human ERp5 reductase activity on insulin. Q15084. ERp5 insulin aggregation, absorbance 650 nm, 90 min. inhibition, % at 9.99 µM. actives 0.05% (n = 350,000);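 active = mean replicate inhibition above about 25%, with every replicate also reaching it, limit read from the data, passing the limit was not always enough; inconclusive = only one of those two criteria met; inactive = neither criterion met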
# Target sequence (Q15084 whole entry, looked up): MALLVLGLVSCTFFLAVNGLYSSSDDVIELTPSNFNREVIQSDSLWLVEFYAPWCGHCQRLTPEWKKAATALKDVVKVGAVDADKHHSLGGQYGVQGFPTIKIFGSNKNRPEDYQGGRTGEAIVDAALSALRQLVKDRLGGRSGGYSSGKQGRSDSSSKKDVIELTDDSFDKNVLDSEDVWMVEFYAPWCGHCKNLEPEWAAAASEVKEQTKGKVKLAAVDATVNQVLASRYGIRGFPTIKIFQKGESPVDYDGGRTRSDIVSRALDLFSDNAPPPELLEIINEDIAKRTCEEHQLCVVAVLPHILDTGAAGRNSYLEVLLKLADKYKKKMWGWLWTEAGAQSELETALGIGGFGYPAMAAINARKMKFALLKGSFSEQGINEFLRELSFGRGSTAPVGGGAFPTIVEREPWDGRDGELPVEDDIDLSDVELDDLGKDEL
# PDI turbidity: inhibitors of human protein disulfide isomerase. P07237. PDI insulin aggregation turbidity, A650, 90 min. inhibition, % at 10 µM. actives 0.052% (n = 350,000);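 active = mean inhibition across replicates of 30% or more, whatever share of single replicates reach that level; inconclusive = mean inhibition below 30% while every single replicate reaches 30%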
# * = called active by the depositor; ? = inconclusive; . = no result given. Only a selection was taken, and hits are over-represented in it overall.
SMILES,ARNT TACC3 PPI,NRP1-CendR mod,PglD inh,ALR H2O2 inh,ERp5 block,PDI turbidity
Cn1c(NCc2cccc(Br)c2)nc2ccccc21,1,-19,0,93*,.,0
CCN(CC)c1ccc(NC(=O)c2cccc(F)c2)c(C)c1,3,19,-10,99*,.,-1
COc1ccc(CNc2ncc(-c3ccccc3)n2C)cc1,13,0,3,42,-1,-27
Cc1cc2c(c(=O)o1)C(CCC1CCCCC1)C(C#N)=C(N)O2 (centres undefined),.,-174,-2,97*,-17,-2
CCN(CCCNC(=O)CC(C(=O)N1CCc2ccccc21)n1ccnc1)c1cccc(C)c1 (centres undefined),12,3,-2,99*,.,6
COc1ccc2oc(C)c(C(=O)NN)c2c1,-4,6,1,85*,7,-1
C[C@@H]1CN([C@@H](C)CO)C(=O)Cc2cc(NS(=O)(=O)c3ccccc3)ccc2O[C@H]1CN(C)S(C)(=O)=O,0,21*,0,-3,1,-5
O=C(NC1CCCCCC1)c1ccc[nH]c1=S,5,-7,1,92*,-3,-5
Cc1ccc(S(=O)(=O)Nc2ccc3c(c2)C(=O)N([C@H](C)CO)C[C@H](C)[C@@H](CN(C)C(=O)NC(C)C)OCCCC[C@H](C)O3)cc1,-8,.,5,.,-2,.
CCC1=C(OC(=O)N(CC)CC)N2C(=O)OC(=NCCOC)[C@]2(Cc2ccccc2)[C@H]2C1=CC[C@H]1C(=O)N(C)C(=O)[C@H]12,-2,24*,-5,.,0,3
CC(C)NC(=O)Nc1ccc2c(c1)C(=O)N([C@H](C)CO)C[C@H](C)[C@@H](CN(C)S(=O)(=O)c1cccs1)OCCCC[C@@H](C)O2,-9,.,-2,.,1,.
O=C(Nc1cccc2ccccc12)c1ccc(Cn2cc(Cl)cn2)cc1,-3,-2,.,-18,.,-2
C[C@@H]1CN([C@H](C)CO)C(=O)c2cccc(NC(=O)C3CCOCC3)c2O[C@@H]1CN(C)S(=O)(=O)c1cccs1,-7,.,0,.,6,.
O=C(CN1C(=O)S/C(=C/C=C/c2ccccc2)C1=O)Nc1ccc(C(=O)O)cc1,4,-7,.,6,-5,-7
Nc1ccc2nc(-c3cccnc3)[nH]c2c1,-59,-1,.,100*,.,-5
CC(C)NC(=O)N1CC[C@@H]2[C@H]1c1cc(C#Cc3cccnc3)ccc1N(C)[C@@H]2CO,-4,.,-3,.,.,.
CCS(=O)(=O)N[C@H]1CC[C@@H](CC(=O)NCc2ccccn2)O[C@H]1CO,4,.,-5,.,6,.
C[C@H]1CN([C@@H](C)CO)C(=O)c2cccc(NC(=O)Nc3ccc(F)cc3)c2O[C@@H]1CN(C)CC1CC1,-11,.,-4,.,-8,.
Cc1ccc(S(=O)(=O)Nc2ccc(C(=O)Nc3cc(C)on3)cc2)cc1,2,-9,2,55,.,5
Cc1cc(C)n(-c2nc3sc4c(c3c(=O)[nH]2)CCCC4)n1,.,.,.,-10,.,.
COCc1nnc(NC(=O)c2ccc(S(=O)(=O)N(C)Cc3ccccc3)cc2)o1,49*,4,2,3,0,-6
COc1cccc(/C=C2\SC(=O)N(CCC(=O)NCCCn3ccnc3)C2=O)c1,-2,8,-2,11,1,2
CCOC(=O)c1ccc(NC(=O)CN2CCc3ccccc3C2)cc1,35,38*,-1,-42,.,-4
Cc1csc(=O)n1CC(=O)OCC(=O)Nc1ccc(C(N)=O)cc1,1,-14,-2,-5,-4,-7
CC(=O)Nc1ccc(S(=O)(=O)NNC(=O)c2cc3c4ccccc4n(C)c3s2)cc1,1,-18,2,98*,.,7
SMILES,ARNT TACC3 PPI,NRP1-CendR mod,PglD inh,ALR H2O2 inh,ERp5 block,PDI turbidity
CN1C(=S)SC(N(O)C(=O)Nc2ccccc2)C1(C)C (centres undefined),-10,-11,-1,0,.,-2
CCCNC(=S)Nc1ccc(Nc2ccccc2)cc1,12,10,-2,99*,.,5
CC(=O)Nc1ccc(-n2nnnc2SCC(=O)NC2CCCC2)cc1,0,6,1,-1,6,-76
C[C@H]1CN([C@@H](C)CO)C(=O)CCCn2nncc2CO[C@@H]1CN(C)C(=O)CCCN(C)C,-12,.,0,.,-1,.
Cc1ccc(S(=O)(=O)NNC(=O)NC23CC4CC(CC(C4)C2)C3)cc1,-3,-4,.,94*,-1,-5
CCCc1nnc(NC(=O)c2cc3ccccc3o2)s1,-28,-13,2,-4,4,4
NC1=NC(=O)/C(=C/c2cn(CCC(=O)O)nc2-c2ccc(F)cc2)S1,3,-76,-9,.,-3,7
C[C@@H]1CN([C@H](C)CO)C(=O)c2cc(-c3ccccc3F)cnc2O[C@@H]1CN(C)C(=O)C1CC1,3,.,3,.,-1,.
CCn1c(=O)n(CC)c2cc(N3CCCC3)c(NC(=O)c3c(F)cccc3F)cc21,2,4,1,99*,2,0
CN1c2ccc(Br)cc2[C@H]2[C@H](CCN2C(=O)CN2CCOCC2)[C@@H]1CO,-5,.,-5,.,4,.
CCCNC(=O)C[C@H]1C[C@@H]2c3cc(NC(=O)CC4CC4)ccc3O[C@@H]2[C@@H](CO)O1,-11,.,-3,.,62*,.
CS(=O)(=O)Nc1ccc2c(c1)[C@@H]1C[C@H](CC(=O)NCc3cccc(F)c3)O[C@@H](CO)[C@@H]1O2,-10,.,-1,.,-1,.
CSCC[C@H](NC(=O)N1CCn2c1nc1ccccc12)C(=O)N1CCCCC1,4,14,0,98*,4,-6
Cc1ccc(S(=O)(=O)Nc2ccc3c(c2)C(=O)N([C@H](C)CO)C[C@H](C)[C@@H](CN(C)S(=O)(=O)c2ccc(Cl)cc2)OCCCC[C@@H](C)O3)cc1,-2,.,-1,.,.,.
COc1ccc(NC2CCCN(C(=O)c3ccc4nccnc4c3)C2)cc1OC (centres undefined),26,-4,-1,96*,4,-2
Cc1cccc(OCC(=O)NNc2c3ccccc3nc3ccccc23)c1,-3,0,4,99*,-3,3
CC(C)[C@H]1C=C(C(=O)O)O[C@@H](OCCCCO)C1,-6,26*,1,.,11,-1
Cc1ccccc1/C=C/c1nc2ccccc2c(=O)n1CCc1ccccc1,10,40*,.,0,.,-14
O=C(O)/C=C/c1ccc(O)c(O)c1,-4,9,-6,98*,6,2
O=C(C[C@H]1C[C@H]2c3cc(NS(=O)(=O)c4ccc(F)cc4)ccc3O[C@H]2[C@@H](CO)O1)NCc1ccc(Cl)cc1,3,.,-1,.,-9,.
O=C(C1CCCCC1)N1CC2(C1)[C@@H](c1ccccc1)[C@@H](CO)N2C(=O)NC1CCCC1,.,.,.,.,21,.
Cc1cccc(N=Nc2c(N)n[nH]c2N)c1,0,12,-12,93*,0,1
O=C(O)c1cc(N/N=C/C=C/c2ccccc2)ccc1Cl,8,-2,2,99*,0,10
COc1ccc(NC(=O)Nc2ccc3c(c2)C(=O)N([C@H](C)CO)C[C@H](C)[C@H](CN(C)S(C)(=O)=O)OCCCC[C@H](C)O3)cc1,4,.,2,.,3,.

# High-throughput results: PubChem, several laboratories
